Experimental data published in ChEMBL document CHEMBL1961873, “Compounds: GSK PKIS; Assays: Nanosyn kinase panel” (2012).

Columns and labels:
[1] = biological target: T1, Aurora kinase A (Homo sapiens) (UniProt O14965); details: at 1 µM;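 also: values are mean percent inhibition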
T1 sequence (whole entry): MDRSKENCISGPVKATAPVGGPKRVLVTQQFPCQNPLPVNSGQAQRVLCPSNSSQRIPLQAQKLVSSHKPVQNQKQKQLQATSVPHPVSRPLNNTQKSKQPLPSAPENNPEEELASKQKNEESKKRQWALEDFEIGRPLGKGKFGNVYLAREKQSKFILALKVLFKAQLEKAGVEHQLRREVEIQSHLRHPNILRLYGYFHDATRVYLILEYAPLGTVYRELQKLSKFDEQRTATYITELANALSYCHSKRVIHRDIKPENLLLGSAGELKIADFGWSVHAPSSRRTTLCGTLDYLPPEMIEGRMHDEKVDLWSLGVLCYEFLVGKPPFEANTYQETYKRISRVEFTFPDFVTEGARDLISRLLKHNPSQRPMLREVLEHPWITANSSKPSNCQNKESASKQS

[2] = biological target: Aurora kinase B (Homo sapiens) (UniProt Q96GD4); details: at 0.1 µM
[3] = biological target: Aurora kinase B (Homo sapiens) (UniProt Q96GD4); details: at 1 µM
[4] = biological target: T2, Aurora kinase C (Homo sapiens) (UniProt Q9UQB9); details: at 0.1 µM
T2 sequence (whole entry): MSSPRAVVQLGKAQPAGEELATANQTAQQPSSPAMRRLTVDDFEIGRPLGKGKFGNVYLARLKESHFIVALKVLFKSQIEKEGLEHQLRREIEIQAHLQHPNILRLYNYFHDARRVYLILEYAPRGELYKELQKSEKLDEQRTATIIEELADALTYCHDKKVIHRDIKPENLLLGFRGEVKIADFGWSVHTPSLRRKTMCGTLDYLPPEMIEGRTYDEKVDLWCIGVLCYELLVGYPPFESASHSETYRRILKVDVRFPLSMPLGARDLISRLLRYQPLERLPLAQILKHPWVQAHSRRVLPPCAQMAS

[5] = biological target: T2, Aurora kinase C (Homo sapiens); details: at 1 µM
[6] = biological target: Serine/threonine-protein kinase 10 (Homo sapiens) (UniProt O94804); details: at 0.1 µM
[7] = biological target: Serine/threonine-protein kinase 10 (Homo sapiens) (UniProt O94804); details: at 1 µM
[8] = biological target: T3, Mitogen-activated protein kinase kinase kinase kinase 2 (Homo sapiens) (UniProt Q12851); details: at 0.1 µM
T3 sequence (whole entry): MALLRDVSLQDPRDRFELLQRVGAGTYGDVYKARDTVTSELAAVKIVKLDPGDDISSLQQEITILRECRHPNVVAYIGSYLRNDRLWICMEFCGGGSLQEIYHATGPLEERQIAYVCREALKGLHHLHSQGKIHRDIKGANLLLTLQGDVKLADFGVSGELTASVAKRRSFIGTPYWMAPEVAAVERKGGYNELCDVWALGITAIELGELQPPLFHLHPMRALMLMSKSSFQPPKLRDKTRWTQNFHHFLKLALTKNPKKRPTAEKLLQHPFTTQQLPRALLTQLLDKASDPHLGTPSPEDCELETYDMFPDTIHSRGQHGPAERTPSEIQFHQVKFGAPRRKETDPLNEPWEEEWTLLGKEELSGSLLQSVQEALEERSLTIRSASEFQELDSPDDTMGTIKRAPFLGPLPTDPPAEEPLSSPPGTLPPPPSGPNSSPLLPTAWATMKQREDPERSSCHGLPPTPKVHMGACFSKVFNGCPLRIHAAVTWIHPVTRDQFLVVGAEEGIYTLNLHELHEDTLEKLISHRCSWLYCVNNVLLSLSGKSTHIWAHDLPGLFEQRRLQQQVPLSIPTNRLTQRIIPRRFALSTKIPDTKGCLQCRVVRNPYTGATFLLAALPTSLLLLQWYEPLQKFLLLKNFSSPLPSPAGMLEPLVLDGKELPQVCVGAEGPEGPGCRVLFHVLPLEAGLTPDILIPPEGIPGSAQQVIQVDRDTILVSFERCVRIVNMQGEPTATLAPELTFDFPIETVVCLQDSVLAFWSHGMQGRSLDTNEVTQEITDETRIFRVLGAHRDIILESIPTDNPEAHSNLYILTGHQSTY

[9] = biological target: T3, Mitogen-activated protein kinase kinase kinase kinase 2 (Homo sapiens); details: at 1 µM
[10] = biological target: Mitogen-activated protein kinase kinase kinase kinase 4 (Homo sapiens) (UniProt O95819); details: at 0.1 µM
[11] = biological target: Mitogen-activated protein kinase kinase kinase kinase 4 (Homo sapiens) (UniProt O95819); details: at 1 µM
[12] = biological target: Dual specificity mitogen-activated protein kinase kinase 1 (Homo sapiens) (UniProt Q02750); details: at 0.1 µM
[13] = biological target: Dual specificity mitogen-activated protein kinase kinase 1 (Homo sapiens) (UniProt Q02750); details: at 1 µM
[14] = biological target: Misshapen-like kinase 1 (Homo sapiens) (UniProt Q8N4C8); details: at 0.1 µM
[15] = biological target: Misshapen-like kinase 1 (Homo sapiens) (UniProt Q8N4C8); details: at 1 µM
[16] = biological target: T4, Serine/threonine-protein kinase 4 (Homo sapiens) (UniProt Q13043); details: at 0.1 µM
T4 sequence (whole entry): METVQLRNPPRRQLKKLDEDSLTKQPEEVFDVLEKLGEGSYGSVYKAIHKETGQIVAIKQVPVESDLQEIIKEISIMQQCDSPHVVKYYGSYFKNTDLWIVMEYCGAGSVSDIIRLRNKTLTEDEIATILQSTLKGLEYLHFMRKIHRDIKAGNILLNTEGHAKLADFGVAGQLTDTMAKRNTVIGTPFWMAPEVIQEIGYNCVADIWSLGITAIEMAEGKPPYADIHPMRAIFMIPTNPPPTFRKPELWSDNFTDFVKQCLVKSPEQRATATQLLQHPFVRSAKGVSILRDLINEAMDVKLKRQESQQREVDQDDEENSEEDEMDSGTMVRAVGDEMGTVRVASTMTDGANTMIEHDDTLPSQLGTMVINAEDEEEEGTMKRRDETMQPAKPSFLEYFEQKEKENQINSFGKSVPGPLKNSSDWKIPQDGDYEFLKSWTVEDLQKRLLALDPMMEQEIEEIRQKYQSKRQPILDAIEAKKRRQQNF

[17] = biological target: T4, Serine/threonine-protein kinase 4 (Homo sapiens); details: at 1 µM
[18] = biological target: T5, Serine/threonine-protein kinase 3 (Homo sapiens) (UniProt Q13188); details: at 0.1 µM
T5 sequence (whole entry): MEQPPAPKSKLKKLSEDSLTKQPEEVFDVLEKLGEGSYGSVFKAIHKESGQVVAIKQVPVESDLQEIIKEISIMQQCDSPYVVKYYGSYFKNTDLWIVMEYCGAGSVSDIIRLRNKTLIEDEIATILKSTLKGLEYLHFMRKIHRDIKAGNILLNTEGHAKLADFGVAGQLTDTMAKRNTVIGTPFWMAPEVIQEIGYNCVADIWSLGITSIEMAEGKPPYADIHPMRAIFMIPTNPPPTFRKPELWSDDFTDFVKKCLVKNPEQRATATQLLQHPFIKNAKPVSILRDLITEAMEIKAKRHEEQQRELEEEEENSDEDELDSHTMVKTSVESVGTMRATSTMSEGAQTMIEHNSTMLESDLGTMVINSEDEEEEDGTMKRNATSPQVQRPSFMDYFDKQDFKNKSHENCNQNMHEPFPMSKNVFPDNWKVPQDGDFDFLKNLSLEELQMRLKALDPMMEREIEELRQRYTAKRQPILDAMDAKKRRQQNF

[19] = biological target: T5, Serine/threonine-protein kinase 3 (Homo sapiens); details: at 1 µM
[20] = biological target: Serine/threonine-protein kinase 26 (Homo sapiens) (UniProt Q9P289); details: at 0.1 µM
Serine/threonine-protein kinase 26 (Homo sapiens), sequence (Q9P289 2-416 limits assumed): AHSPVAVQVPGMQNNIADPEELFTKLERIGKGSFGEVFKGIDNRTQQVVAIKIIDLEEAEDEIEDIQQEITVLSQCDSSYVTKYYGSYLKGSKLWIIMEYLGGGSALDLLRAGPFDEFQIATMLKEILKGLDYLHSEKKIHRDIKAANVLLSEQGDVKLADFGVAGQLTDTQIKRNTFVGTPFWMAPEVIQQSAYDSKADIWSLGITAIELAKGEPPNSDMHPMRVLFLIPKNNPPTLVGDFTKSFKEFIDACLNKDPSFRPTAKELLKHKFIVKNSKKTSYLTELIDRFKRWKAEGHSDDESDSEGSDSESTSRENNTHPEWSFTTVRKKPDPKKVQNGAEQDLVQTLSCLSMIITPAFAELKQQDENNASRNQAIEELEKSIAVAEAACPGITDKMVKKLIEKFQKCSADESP

Aurora kinase B (Homo sapiens), sequence (Q96GD4 whole entry): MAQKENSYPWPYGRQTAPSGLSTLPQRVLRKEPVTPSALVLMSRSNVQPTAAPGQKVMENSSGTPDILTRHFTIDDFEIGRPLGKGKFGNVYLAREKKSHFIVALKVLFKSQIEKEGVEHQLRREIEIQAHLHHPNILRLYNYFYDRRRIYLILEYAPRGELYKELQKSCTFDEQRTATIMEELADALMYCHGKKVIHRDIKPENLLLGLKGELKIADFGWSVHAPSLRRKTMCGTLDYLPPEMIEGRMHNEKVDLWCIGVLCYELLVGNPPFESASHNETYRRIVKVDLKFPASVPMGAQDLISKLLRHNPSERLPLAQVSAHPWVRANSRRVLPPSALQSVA
Misshapen-like kinase 1 (Homo sapiens), sequence (Q8N4C8 whole entry, looked up): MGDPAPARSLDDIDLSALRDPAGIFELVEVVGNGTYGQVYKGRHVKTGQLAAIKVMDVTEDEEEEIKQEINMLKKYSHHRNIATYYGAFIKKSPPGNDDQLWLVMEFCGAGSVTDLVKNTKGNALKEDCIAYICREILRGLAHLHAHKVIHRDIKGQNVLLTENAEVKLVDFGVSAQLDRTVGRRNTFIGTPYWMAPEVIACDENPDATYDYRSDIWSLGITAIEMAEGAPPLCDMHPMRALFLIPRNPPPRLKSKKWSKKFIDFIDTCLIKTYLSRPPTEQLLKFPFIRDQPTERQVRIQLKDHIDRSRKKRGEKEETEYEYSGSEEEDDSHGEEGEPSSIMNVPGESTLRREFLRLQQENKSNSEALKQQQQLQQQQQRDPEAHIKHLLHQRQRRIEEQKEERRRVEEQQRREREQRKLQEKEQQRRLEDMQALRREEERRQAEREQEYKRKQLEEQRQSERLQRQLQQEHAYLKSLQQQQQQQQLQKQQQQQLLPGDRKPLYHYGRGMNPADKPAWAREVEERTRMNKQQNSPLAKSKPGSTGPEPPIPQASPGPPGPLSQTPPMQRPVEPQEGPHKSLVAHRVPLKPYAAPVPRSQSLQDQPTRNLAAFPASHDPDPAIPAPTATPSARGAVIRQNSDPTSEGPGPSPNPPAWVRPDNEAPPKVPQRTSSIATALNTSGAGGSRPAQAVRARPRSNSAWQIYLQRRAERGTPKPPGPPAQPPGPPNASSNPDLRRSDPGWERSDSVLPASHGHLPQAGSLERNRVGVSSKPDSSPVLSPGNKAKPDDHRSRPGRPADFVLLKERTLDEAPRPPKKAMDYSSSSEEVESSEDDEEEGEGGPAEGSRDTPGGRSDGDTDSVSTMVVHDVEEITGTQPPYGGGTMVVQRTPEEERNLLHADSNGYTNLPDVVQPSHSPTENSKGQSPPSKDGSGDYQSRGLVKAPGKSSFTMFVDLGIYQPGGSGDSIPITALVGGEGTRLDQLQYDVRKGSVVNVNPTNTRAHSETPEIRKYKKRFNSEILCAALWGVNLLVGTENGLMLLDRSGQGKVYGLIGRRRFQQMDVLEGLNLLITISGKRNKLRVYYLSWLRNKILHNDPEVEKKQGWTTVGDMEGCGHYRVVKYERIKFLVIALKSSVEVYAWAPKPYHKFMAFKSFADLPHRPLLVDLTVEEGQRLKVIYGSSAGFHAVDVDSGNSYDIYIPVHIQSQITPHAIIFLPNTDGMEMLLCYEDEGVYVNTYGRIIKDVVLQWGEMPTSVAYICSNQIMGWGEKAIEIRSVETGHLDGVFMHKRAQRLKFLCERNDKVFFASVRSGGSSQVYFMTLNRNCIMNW
Mitogen-activated protein kinase kinase kinase kinase 4 (Homo sapiens), sequence (O95819 2-1239 limits assumed): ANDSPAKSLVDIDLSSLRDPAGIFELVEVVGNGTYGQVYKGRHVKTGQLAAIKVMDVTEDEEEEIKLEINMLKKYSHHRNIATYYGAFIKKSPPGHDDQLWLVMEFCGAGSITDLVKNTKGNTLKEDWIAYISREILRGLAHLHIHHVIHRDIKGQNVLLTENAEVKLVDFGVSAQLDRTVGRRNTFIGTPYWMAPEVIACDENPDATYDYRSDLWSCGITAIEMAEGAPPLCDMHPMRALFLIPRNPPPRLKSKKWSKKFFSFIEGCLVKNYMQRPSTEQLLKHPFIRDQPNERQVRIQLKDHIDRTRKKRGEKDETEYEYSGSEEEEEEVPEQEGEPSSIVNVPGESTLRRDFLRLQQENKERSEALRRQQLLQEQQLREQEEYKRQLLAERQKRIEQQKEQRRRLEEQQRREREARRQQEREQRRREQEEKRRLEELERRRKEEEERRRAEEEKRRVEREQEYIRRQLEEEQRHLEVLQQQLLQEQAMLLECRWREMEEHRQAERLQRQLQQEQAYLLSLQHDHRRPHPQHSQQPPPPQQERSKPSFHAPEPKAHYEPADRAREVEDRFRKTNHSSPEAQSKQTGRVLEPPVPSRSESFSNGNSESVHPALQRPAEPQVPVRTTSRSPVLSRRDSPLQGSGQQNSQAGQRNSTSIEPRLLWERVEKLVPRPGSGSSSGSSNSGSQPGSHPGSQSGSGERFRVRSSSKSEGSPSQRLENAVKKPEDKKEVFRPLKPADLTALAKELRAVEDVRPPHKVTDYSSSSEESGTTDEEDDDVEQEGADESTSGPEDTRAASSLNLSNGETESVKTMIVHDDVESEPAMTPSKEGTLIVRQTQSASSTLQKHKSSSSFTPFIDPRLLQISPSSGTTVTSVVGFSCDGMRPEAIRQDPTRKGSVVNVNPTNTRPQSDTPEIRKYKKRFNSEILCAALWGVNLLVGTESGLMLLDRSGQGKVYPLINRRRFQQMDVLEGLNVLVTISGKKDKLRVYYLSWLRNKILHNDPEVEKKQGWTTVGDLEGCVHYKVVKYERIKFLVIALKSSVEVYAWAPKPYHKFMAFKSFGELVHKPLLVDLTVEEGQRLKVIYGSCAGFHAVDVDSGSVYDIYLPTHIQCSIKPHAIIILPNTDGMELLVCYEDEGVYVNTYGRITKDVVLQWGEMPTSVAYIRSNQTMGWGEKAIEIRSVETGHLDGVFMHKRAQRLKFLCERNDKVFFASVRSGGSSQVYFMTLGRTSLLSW
Dual specificity mitogen-activated protein kinase kinase 1 (Homo sapiens), sequence (Q02750 whole entry): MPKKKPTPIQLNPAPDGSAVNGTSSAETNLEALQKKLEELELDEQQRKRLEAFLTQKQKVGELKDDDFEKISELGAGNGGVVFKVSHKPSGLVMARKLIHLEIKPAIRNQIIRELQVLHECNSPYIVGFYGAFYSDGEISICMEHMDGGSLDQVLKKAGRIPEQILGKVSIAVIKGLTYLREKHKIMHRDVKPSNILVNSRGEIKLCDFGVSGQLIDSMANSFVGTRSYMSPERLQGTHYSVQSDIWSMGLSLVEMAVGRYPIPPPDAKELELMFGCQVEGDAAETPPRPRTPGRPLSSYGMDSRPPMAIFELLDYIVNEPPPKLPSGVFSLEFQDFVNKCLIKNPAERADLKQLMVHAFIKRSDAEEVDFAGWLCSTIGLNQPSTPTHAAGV
Serine/threonine-protein kinase 10 (Homo sapiens), sequence (O94804 whole entry, looked up): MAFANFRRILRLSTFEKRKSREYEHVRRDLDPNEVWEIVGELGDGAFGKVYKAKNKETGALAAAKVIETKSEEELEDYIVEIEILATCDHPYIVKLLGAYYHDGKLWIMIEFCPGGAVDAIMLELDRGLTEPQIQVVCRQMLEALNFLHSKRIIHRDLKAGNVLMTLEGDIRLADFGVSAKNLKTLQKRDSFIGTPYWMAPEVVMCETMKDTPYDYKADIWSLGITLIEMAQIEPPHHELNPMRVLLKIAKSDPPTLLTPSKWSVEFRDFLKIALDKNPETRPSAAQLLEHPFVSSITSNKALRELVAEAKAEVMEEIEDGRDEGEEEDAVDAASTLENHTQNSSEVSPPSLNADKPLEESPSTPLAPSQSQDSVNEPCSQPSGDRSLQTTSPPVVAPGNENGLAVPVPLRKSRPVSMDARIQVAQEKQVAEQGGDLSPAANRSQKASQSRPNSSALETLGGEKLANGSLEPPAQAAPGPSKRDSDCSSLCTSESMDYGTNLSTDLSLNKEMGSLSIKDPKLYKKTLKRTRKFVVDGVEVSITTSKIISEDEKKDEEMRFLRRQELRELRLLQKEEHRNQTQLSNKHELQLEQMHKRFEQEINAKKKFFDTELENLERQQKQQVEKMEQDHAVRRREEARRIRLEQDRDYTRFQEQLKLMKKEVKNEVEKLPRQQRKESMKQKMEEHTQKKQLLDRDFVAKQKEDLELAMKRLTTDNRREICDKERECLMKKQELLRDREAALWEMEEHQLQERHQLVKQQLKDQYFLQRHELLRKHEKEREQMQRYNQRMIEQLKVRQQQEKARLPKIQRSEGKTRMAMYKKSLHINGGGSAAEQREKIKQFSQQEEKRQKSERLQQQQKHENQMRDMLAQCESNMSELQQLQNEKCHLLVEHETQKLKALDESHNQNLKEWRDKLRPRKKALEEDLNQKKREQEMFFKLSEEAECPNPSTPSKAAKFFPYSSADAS

Row | Structure (SMILES) | inhibition [1] | inhibition [2] | inhibition [3] | inhibition [4] | inhibition [5] | inhibition [6] | inhibition [7] | inhibition [8] | inhibition [9] | inhibition [10] | inhibition [11] | inhibition [12] | inhibition [13] | inhibition [14] | inhibition [15] | inhibition [16] | inhibition [17] | inhibition [18] | inhibition [19] | inhibition [20]
1 | COc1ccccc1Nc1ncc(-c2ccccc2)o1 | 8.83% | 4.39% | 11.1% | 3.63% | 12.5% | 8.13% | 8.47% | -0.05% | 4.63% | 6.79% | 26.2% | 4.67% | 3.89% | 6.62% | 17.3% | 3.93% | 5.16% | 6.13% | 7.36% | -1.34%
2 | O=C1NC(=O)C(c2ccc(Cl)cc2)=C1Nc1ccc(Cl)c(C(=O)O)c1 | 4.76% | -0.14% | 2.81% | -1.78% | -3.59% | -1.94% | -1.03% | 0.42% | 2.85% | -1.56% | 0.73% | -2.44% | -3.36% | -0.82% | -0.69% | -1.86% | -3.6% | -2.71% | -2.5% | -0.06%
3 | Cc1nnc(-c2ccc(C)c(-c3ccc(C(=O)Nc4cccc(C#N)c4)cc3)c2)o1 | 5.96% | 2.83% | 4.74% | 1.31% | -2.81% | 4.18% | 5.45% | -0.38% | 2.09% | 5.31% | 10.6% | 2.51% | 1.55% | 4.46% | 9.13% | 1.52% | 6% | 2.65% | 6.4% | -1.07%
4 | Fc1cccc(COc2ccc(Nc3ncnc4sc(-c5cccs5)cc34)cc2Cl)c1 | 2.05% | 1.14% | 6.42% | 1.7% | 7.89% | 2.84% | 4.63% | -0.64% | 1.65% | 1.29% | 6.34% | 2.3% | 4% | 1.45% | 2.51% | 0.07% | 0.3% | -1.67% | -0.19% | -0.02%
5 | COc1cc(C=NNc2ncnc3c2cnn3-c2ccccc2)ccc1O | 94% | 11.5% | 56.8% | 9.9% | 88.3% | 5.58% | 26.1% | 4.63% | 19.3% | 28.1% | 70.6% | 1.68% | 1.06% | 24% | 64.7% | 2.58% | 11.5% | 3.41% | 6.24% | 1.85%
6 | NS(=O)(=O)c1cccc(-c2ccc3c(NC(=O)C4CC4)n[nH]c3c2)c1 | 14.4% | 1.82% | 1.24% | -1.44% | 2.43% | 1.33% | 7.09% | 2.11% | 7.37% | 1.63% | 10% | -1.43% | 2.83% | 1.11% | 8.09% | -3.97% | -4.72% | -3.79% | -2.35% | 0%
7 | CCN1CCC(CC(=O)Nc2n[nH]c3nc(-c4cccs4)c(Br)cc23)CC1 | 0.27% | -0.51% | 3.7% | -1.4% | -3.08% | -1.57% | 1.93% | 0.32% | 2.2% | 0.23% | 9.82% | -3.83% | -4.66% | -1.72% | 5.84% | -4.72% | -4.38% | -4.72% | -2.74% | 2.05%
8 | COC(=O)Nc1nc2cc(Oc3cccc(NC(=O)Nc4cc(C(F)(F)F)ccc4F)c3)ccc2[nH]1 | 1.22% | -1.59% | -0.29% | 0.03% | 4.29% | 4.04% | 12.5% | 1.34% | 3.06% | 3.21% | 4.32% | 0.59% | 0.38% | 1.15% | 3.21% | -1.6% | 0.24% | -1.24% | 0.17% | 0.73%
9 | Cc1ccc(NC(=O)c2ccnc(N3CCCC3)c2)cc1-c1ccc(C(=O)NCC2CC2)cc1 | 4.67% | 1.95% | 6.5% | -0.41% | 7.12% | 3.49% | 7.84% | 3.82% | 13.5% | 10% | 10.9% | 5.95% | 5.8% | 11.6% | 10.5% | 8.79% | 9.83% | 9.39% | 9.53% | 4.41%
10 | O=C1Nc2ccc(C(=O)c3ccco3)cc2C1=Cc1cc(Cl)c(O)c(Cl)c1 | 67.3% | 3.22% | 13.3% | 3.45% | 36.7% | 4.59% | 15.1% | 1.22% | 7.56% | 27.5% | 75.8% | 2.93% | 9.42% | 18.1% | 61.8% | 21.7% | 66.8% | 20.4% | 65.3% | 3.9%
11 | NCc1ccc(-c2nc(-c3ccc(Cl)c(O)c3)c(-c3ccncc3)[nH]2)cc1 | 9.73% | 1.17% | 6.56% | 1.89% | 5.03% | 1.42% | 23.7% | 3.14% | 4.41% | 4.02% | 17.2% | 0.8% | 2.23% | 4.99% | 14.1% | 0.18% | 0.25% | -1% | -1.23% | 0.12%
12 | N#Cc1c(NC(=O)c2cccc3ccccc23)sc2c1CCCC2 | 5.29% | 1.03% | 3.57% | 1.03% | 2.63% | 3.84% | 5.96% | 1.92% | 4.41% | 3.89% | 13.8% | 3.76% | 3.46% | 5.15% | 11.1% | 3.4% | 4.3% | 2.39% | 3.8% | -1.1%
13 | COc1cc2ncn(-c3cc(O[C@H](C)c4ccccc4Cl)c(C(N)=O)s3)c2cc1OC | 30.1% | 8.7% | 37.9% | 4.62% | 50.7% | 99.3% | 88% | 13.6% | 47.4% | 4.5% | 18.6% | 4.68% | 4.4% | 5.71% | 16.9% | 40.3% | 77% | 34.7% | 73.8% | -3.36%
